# Measurements published in PubChem BioAssay AID485346 (Sanford-Burnham Center for Chemical Genomics, 2010).
# In all, about 330,000 compounds went through this assay and about 10,000 (3%) were called active. This is one part of a sample in which actives are shown more often than they occur.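 The calls were made as follows: active = inhibition of at least 50% at 8 µM in the primary screen; inactive = the rest.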
# Biological target: Protein Mdm4 (Homo sapiens) + E3 ubiquitin-protein ligase Mdm2 (Homo sapiens) (UniProt O15151+Q00987)
# Assay: inhibitors of human Mdm2-MdmX association, primary screen, cell-based, luminescence, split luciferase, SaOS-2, uHTS (AID 485346)
# Conditions: SaOS-2 split-luciferase Mdm2/MdmX complementation, at 8 µM, active compounds read high
# Sequence of Protein Mdm4 (Homo sapiens) + E3 ubiquitin-protein ligase Mdm2 (Homo sapiens) (O15151 whole entry, looked up): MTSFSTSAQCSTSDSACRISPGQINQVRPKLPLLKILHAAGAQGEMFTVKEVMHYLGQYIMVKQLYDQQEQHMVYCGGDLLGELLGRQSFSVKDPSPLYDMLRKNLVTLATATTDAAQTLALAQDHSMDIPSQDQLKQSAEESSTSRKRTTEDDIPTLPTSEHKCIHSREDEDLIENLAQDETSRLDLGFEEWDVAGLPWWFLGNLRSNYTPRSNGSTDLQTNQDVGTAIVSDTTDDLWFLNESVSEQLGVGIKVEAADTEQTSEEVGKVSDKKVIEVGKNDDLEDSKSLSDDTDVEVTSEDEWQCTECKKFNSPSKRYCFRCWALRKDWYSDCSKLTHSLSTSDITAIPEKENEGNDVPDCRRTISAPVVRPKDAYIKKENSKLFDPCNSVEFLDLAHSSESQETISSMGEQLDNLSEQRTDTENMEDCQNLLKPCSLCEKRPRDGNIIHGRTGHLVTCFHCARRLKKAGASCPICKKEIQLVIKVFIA
# Sequence of Protein Mdm4 (Homo sapiens) + E3 ubiquitin-protein ligase Mdm2 (Homo sapiens) (Q00987 whole entry, looked up): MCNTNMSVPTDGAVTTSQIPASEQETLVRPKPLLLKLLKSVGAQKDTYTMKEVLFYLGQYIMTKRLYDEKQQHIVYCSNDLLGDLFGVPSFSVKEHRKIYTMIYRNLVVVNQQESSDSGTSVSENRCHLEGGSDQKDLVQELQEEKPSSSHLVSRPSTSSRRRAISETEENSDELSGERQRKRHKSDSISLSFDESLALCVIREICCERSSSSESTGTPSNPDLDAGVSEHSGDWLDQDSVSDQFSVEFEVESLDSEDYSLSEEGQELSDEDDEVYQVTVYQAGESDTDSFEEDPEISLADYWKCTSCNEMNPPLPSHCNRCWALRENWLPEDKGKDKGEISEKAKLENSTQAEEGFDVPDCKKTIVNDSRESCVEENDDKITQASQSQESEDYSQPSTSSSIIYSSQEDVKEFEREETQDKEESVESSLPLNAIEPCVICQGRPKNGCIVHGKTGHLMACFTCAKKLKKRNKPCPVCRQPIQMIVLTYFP
row,Compound,inhibition
1,COc1ccc(C(=O)CSc2nnc(NC(=O)C3CC(=O)N(c4cccc(OC)c4)C3)s2)cc1 (stereo not given),-12.2% (inactive)
2,CCc1ccc(C(CNc2nc(C(F)(F)F)nc3ccccc23)N(C)C)cc1 (stereo not given),20.9% (inactive)
3,O=C(CCNS(=O)(=O)c1ccc(Br)cc1)NCC1CCCO1 (stereo not given),-4.62% (inactive)
4,Cc1cccc(OCC(O)Cn2c(N3CCCCC3)nc3c2c(=O)[nH]c(=O)n3C)c1 (stereo not given),-19.9% (inactive)
5,N#Cc1cccc(NC(=O)COC(=O)c2ccccc2C(=O)c2ccc(Cl)c([N+](=O)[O-])c2)c1,98.1% (active)
6,C=CCC[C@@H](Cc1ccc(F)cc1)C(=O)OC[C@@H](C)NC(=O)[C@H](CC=C)CC(=O)N(CCO)Cc1ccccc1,24% (inactive)
7,CC1C(=O)N(Cc2ccccc2)c2ccccc2N1C(=O)c1ccccc1 (stereo not given),4.7% (inactive)
8,COc1ccc(S(=O)(=O)N2CCC(C(=O)N3CCc4ccccc4C3)CC2)cc1OC,-18.3% (inactive)
9,Cc1ccc(CNC(=O)c2c(-c3ccccc3)noc2C)cc1,-12.1% (inactive)
10,Cc1cccc(NC(=O)c2cccnc2Cl)n1,2.81% (inactive)
11,Cc1cc(CNC(=O)c2cccc([N+](=O)[O-])c2)c2ccccc2n1,57.9% (active)
12,Cc1cccc(NC(=O)N2CCCCCC2)c1C,23.2% (inactive)
13,O=C(NC1C2CC3CC(C2)CC1C3)c1ccc(N2CCNCC2)c([N+](=O)[O-])c1 (stereo not given),34.8% (inactive)
14,CCN(CC)CCCN=Cc1c(O)n(-c2ccc(C)cc2)c(=O)c2ccccc12,-22.5% (inactive)
15,CCN(CC(=O)Nc1ccccc1C(=O)NC1CC1)Cc1cccs1,30.2% (inactive)
16,Cc1nc2ccccc2nc(=O)c1NNc1ccc([N+](=O)[O-])cc1,-2.46% (inactive)
17,CCc1cc2c(N3CCN(c4nnc(CC)s4)CC3)ncnc2s1,29.4% (inactive)
18,NNC(=O)c1ccc(COCC(F)(F)C(F)F)cc1,6.42% (inactive)
19,Cn1c(CCNS(=O)(=O)c2ccc(F)cc2)nnc1SCc1cccnc1,13.7% (inactive)
20,COCCCNc1nc2c(-c3cccc(C)c3)nnn2c2ccc(Cl)cc12,55.3% (active)
21,CC1(C)C[C@H]2C3=CCC4[C@@]5(C)CC[C@H](O)[C@](C)(CO)C5CC[C@@]4(C)[C@]3(C)C[C@@H](O)[C@@]2(CO)[C@@H](O)[C@@H]1O (stereo not given in full),17.8% (inactive)
22,CCOC(=O)c1cc(NC(=O)c2ccc(Cl)cc2)c(=O)oc1-c1ccccc1,81.6% (active)

row,Compound,inhibition
1,CSc1ncc(Cl)c(C(=O)Nc2cc(C)ccc2C)n1,-15.6% (inactive)
2,CCOC(=O)CC(=O)CSc1nc(-c2ccccc2)cc(-c2ccc(Cl)cc2)c1C#N,17% (inactive)
3,COc1cc(C2C(C#N)=C(N)Oc3n[nH]c(-c4ccccn4)c32)cc(OC)c1OC (stereo not given),1.17% (inactive)
4,NC(=O)CSc1nnc(NC(=O)c2ccc3ccccc3c2)s1,-8.44% (inactive)
5,COc1ccccc1NC(=O)CCC(=O)OC(C)C(=O)c1ccccc1 (stereo not given),-23.8% (inactive)
6,O=c1oc2ccccc2c(NC2CCCCC2)c1NS(=O)(=O)c1ccc(Cl)cc1,14.1% (inactive)
7,CCCCCCCNC(=O)C1(CC2CC(c3cccc(Br)c3)=NO2)CCN(C(=O)c2cc(OCC)c(OCC)c(OCC)c2)CC1 (stereo not given),18.1% (inactive)
8,Cc1ccc(C)c(N2CCN(C(=O)CCCCn3c(=O)[nH]c4ccccc4c3=O)CC2)c1,8.89% (inactive)
9,Cc1nc(Cl)cc(N/N=C/c2ccccc2)n1,-5.97% (inactive)
10,CCC(c1nnnn1Cc1ccco1)N(CCc1ccccc1)Cc1cc2cccc(C)c2[nH]c1=O (stereo not given),12.5% (inactive)
11,CC(C)Oc1ccc(S(=O)(=O)N2CCOCC2)cc1NC(=O)C1CCCC1,-52.3% (inactive)
12,CC(=NCc1ccco1)c1c(C(F)(F)F)[nH]n(-c2nc3ccccc3s2)c1=O,0.099% (inactive)
13,Cc1nc2nc(SCC(=O)Nc3cccc(F)c3)[nH]c2cc1Br,23.9% (inactive)
14,CN[C@H](C(=O)NC[C@H]1O[C@@H](n2cnc3c(N)ncnc32)[C@H](O)[C@@H]1O)[C@@H](C)OCc1ccccc1,16.8% (inactive)
15,O=C(NCc1ccccc1)C1=C[C@@H](C2CCCCC2)C[C@@H](OCc2ccc(CO)cc2)O1,55.5% (active)
16,CN(c1ccc(OCC(=O)NC2=NCCS2)cc1)S(=O)(=O)c1ccc(F)cc1,-19.2% (inactive)
17,COc1ccc2c(c1)O/C(=C\c1ccccc1O)C2=O,-152% (inactive)
18,C=CCN1C(=O)C(O)(CC(=O)c2ccccn2)c2ccccc21 (stereo not given),-5.9% (inactive)
19,COc1ccc(CCNCC(O)Cn2ccc3ccccc32)cc1OC (stereo not given),11.5% (inactive)
20,CCOC(=O)C1CCN(Cc2c(C(=O)N3CCOCC3)nc3c(C)cccn23)CC1,15.2% (inactive)
21,Cc1ccc(OCC(O)CN2CCN(CC(O)COc3ccc(C)cc3Cl)CC2)c(Cl)c1 (stereo not given),73.5% (active)
22,CC(=O)N(Cc1cc(=O)[nH]c2ccccc12)c1ccc(C)cc1C,15.3% (inactive)

row,Compound,inhibition
1,CC(C)Sc1nnc([C@H](Cc2ccccc2)NC(=O)OC(C)(C)C)o1,2.05% (inactive)
2,COc1ccc(Nc2ncnc3ccc(Br)cc23)c(OC)c1,76.4% (active)
3,Cc1cc(O)c(C(=O)/C=C/c2c(F)c(F)c(F)c(F)c2F)c(=O)o1,8.23% (inactive)
4,CC(C)(C)Cc1nnc(NC(=O)c2cc(-c3ccccc3)nc3ccccc23)s1,-22% (inactive)
5,CC1CN(C(=O)CCC(=O)NCc2cccnc2)c2ccccc2O1 (stereo not given),-8.45% (inactive)
6,O=S1(=O)CCO[C@H]2Cc3ccccc3[C@H]2N1Cc1ccccc1,-0.566% (inactive)
7,COc1ccc(C(C(=O)NC2CCCCC2)N(C(=O)CCl)c2ccccc2Cl)cc1 (stereo not given),92% (active)
8,CCOC(=O)C1=C(C)N=c2s/c(=C\C(=O)OC)c(=O)n2C1c1ccc(OC)cc1 (stereo not given),12.2% (inactive)
9,N#Cc1cccc(CSc2nnc(CCCO)n2-c2ccccc2)c1,7% (inactive)
10,CCc1[nH]nc(C(=O)N2CCCC(CNS(=O)(=O)c3cccs3)C2)c1C (stereo not given),7.22% (inactive)
11,CCN=c1sc(C(=O)Nc2ccccc2)c(C)n1CC,18.2% (inactive)
12,O=C(Nc1cc2c3c(c1)C1CCCC1CN3CC1CCCC21)c1ccc([N+](=O)[O-])cc1 (stereo not given),14.3% (inactive)
13,CC(C)=CC(=O)Nc1nnc(-c2ccc(F)cc2)s1,80% (active)
14,CCOc1ccc(S(=O)(=O)Nc2cccc(C(=O)NCC3(N4CCCCC4)CCCCC3)c2)cc1,66.6% (active)
15,Cc1ccnc(NC(=O)C2CCN(S(=O)(=O)c3c(C)c(C)cc(C)c3C)CC2)c1,84.8% (active)
16,C=CC1=C(C(=O)O)N2C(=O)[C@@H](NC(=O)/C(=N\OCC(=O)O)c3csc(N)n3)[C@H]2SC1,16% (inactive)
17,CC(C)CC(CCc1ccccc1)OS(N)(=O)=O (stereo not given),-32.9% (inactive)
18,Cn1nc(-c2ccccc2)c(CSc2cccc(Cl)c2)c1Cl,50.5% (active)
19,COc1ccc(-c2nnc(SCC(=O)c3ccc4c(c3)OCCO4)o2)cc1,17.3% (inactive)
20,COc1ccc(-c2nc3c(s2)CCc2onc(-c4ccc(OC)cc4)c2-3)cc1,1.93% (inactive)
21,COC(=O)C1=CN(C)C=C(C(=O)OC)C1c1ccc(Cl)cc1Cl,67.5% (active)
22,C/C(=N\NC(=O)c1ccccc1F)c1ccccn1,64.2% (active)

row,Compound,inhibition
1,Fc1ccccc1Cn1cnc(NC(=S)NCCc2ccccc2)n1,45.1% (inactive)
2,COC(C[C@@H](O)C[C@H](O)[C@H](C)OCc1ccccc1)OC,-23% (inactive)
3,Cc1ccc(N(CC(=O)NCC2CCCO2)C(=O)CNS(=O)(=O)c2ccc(Cl)cc2)cc1 (stereo not given),-1.2% (inactive)
4,COc1ccccc1-c1nnc2n1N=C(c1ccc(OC(F)F)c(OCC3CC3)c1)CS2,23.3% (inactive)
5,COc1ccc(CCNC(=O)C2CCCN(S(=O)(=O)c3ccc(OC)cc3)C2)cc1 (stereo not given),31.8% (inactive)
6,O=C(COC(=O)c1cnccn1)Nc1ccc(Cl)cc1C(F)(F)F,-11.4% (inactive)
7,CCC(C)c1ccc(NC(=S)N2CCCC2)cc1 (stereo not given),17.9% (inactive)
8,COc1ccc(-c2nc(-c3ccccc3)no2)c(OC)c1,58.4% (active)
9,CC(=O)Nc1ccc(S(=O)(=O)N(CCc2ccccc2)CC(=O)N/N=C/c2ccc(C(=O)O)cc2)cc1,-1.72% (inactive)
10,Cc1[nH]n(-c2ccc([N+](=O)[O-])cc2)c(=O)c1C=NCCN1CCN(C(=O)c2ccccc2F)CC1,-5.19% (inactive)
11,C=C(C)COc1ccc(-c2nc(N)ncc2-c2ccccc2OC)c(O)c1,17.9% (inactive)
12,CCOc1cc(N2CCOCC2)c(OCC)cc1NC(=O)c1cc(C)nc2ccccc12,-16.5% (inactive)
13,O=S(=O)(c1ccccc1)N1CCC(c2ccccc2)CC1,-19.7% (inactive)
14,O=C1/C(=C\c2ccccc2Cl)SC(=S)N1CCC(=O)N1CCCc2ccccc21,99.5% (active)
15,CC(=O)N1C(=O)/C(=C2\SC(=S)N(NC(=O)c3ccc(O)cc3)C2=O)c2ccccc21,-4.31% (inactive)
16,COc1ccc(-c2c(C)cc3oc(=O)cc(-c4ccccc4)c3c2C)cc1C=O,27.5% (inactive)
17,COc1cc2ccccc2cc1C(=O)N(CCN(C)C)c1nc2c(F)cccc2s1,19.4% (inactive)
18,CCn1nc(C)c(CN2CCN(Cc3ccc(OC)c(C)c3C)C(CCO)C2)c1C (stereo not given),10.8% (inactive)
19,Cc1cccc(NC(=O)c2nc[nH]c2C(=O)NCC(=O)OCc2ccccc2)c1,10.4% (inactive)
